# Data from PubChem BioAssay (Tox21).
# Values joined by “and” are separate entries in the source; they are usually repeats but may differ in a detail not shown here. Equal values may be shown once. Results filed as inconclusive are left out. Where a call stands in place of a potency, no number is given. More than one record can exist for a structure, and the calls need not agree. Active and inactive are the calls of the source. Unless noted, calls follow the shape of the dose curve; as a rule, active = well fitted cell-killing curve with a large enough effect in the repeat runs; inconclusive = weak or mixed curves, or effect the other way; inactive = flat fitted curve, though single readings scatter.
# Tested on: not listed separately
# Test: qHTS assay to identify small molecule that activate the aryl hydrocarbon receptor (AhR) signaling pathway - cell viability counter screen (AID 743086); also: nearly all actives have a fitted effect of over 45% in size
# Conditions: HepG2-AhR-luc viability, CellTiter-Fluor, 24 h; series mostly up to 70.3 µM
# Summary of the method: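 HepG2-AhR-luc (HG2L7.5c1) cells, 4000/well, treated 24 h at 37 C with compound; viability measured as CellTiter-Fluor fluorescence after 30 min in the same wells as the luciferase read.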
# Potency is read from the fitted curve at half-maximal effect.
row,SMILES,Potency
1,C[C@]12CC[C@@H]3c4ccc(OC(=O)N(CCCl)CCCl)cc4CC[C@H]3[C@@H]1CC[C@@H]2O,inactive
2,CC1(C)CN=C(NN=C(/C=C/c2ccc(C(F)(F)F)cc2)/C=C/c2ccc(C(F)(F)F)cc2)NC1,27.3 µM (active)
3,CCCCCCCCCBr,inactive
4,c1ccc2cc3c(cc2c1)-c1cccc2cccc-3c12,inactive
5,CC(=O)[O-].CC(=O)[O-].O.O.[Cd+2],2.69 µM (active)
6,CCCCCCCCCCCCCC[P+](CCCCCC)(CCCCCC)CCCCCC (tested in a mixture with another compound),27.3 µM (active)
7,CCCCCCCCCCCCCCCC[N+](C)(C)C,inactive and 68.6 µM (active)
8,Cc1cc(C)c(C2=C(OC(=O)CC(C)(C)C)C3(CCCC3)OC2=O)c(C)c1,inactive
9,Cc1cc(SCc2sc(-c3ccc(C(F)(F)F)c(F)c3)nc2C)ccc1OCC(=O)O,inactive
10,CC[C@H](C)[C@H]1O[C@]2(C=C[C@@H]1C)C[C@@H]1C[C@@H](C/C=C(\C)[C@@H](O[C@H]3C[C@H](OC)[C@@H](O[C@H]4C[C@H](OC)[C@@H](O)[C@H](C)O4)[C@H](C)O3)[C@@H](C)/C=C/C=C3\CO[C@@H]4[C@H](O)C(C)=C[C@@H](C(=O)O1)[C@]34O)O2,inactive and 11.4 µM (active)
11,CCOC(=O)CC(=O)CCl,inactive
12,C[C@@H]1CC[C@@]2(OC1)O[C@H]1[C@@H](O)[C@H]3[C@@H]4CC[C@H]5C[C@@H](O[C@@H]6O[C@H](CO)[C@H](O[C@@H]7O[C@H](CO)[C@@H](O)[C@H](O[C@@H]8OC[C@@H](O)[C@H](O)[C@H]8O)[C@H]7O[C@@H]7O[C@H](CO)[C@@H](O)[C@H](O[C@@H]8O[C@H](CO)[C@@H](O)[C@H](O)[C@H]8O)[C@H]7O)[C@H](O)[C@H]6O)[C@H](O)C[C@]5(C)[C@H]4CC[C@]3(C)[C@H]1[C@@H]2C,20.5 µM (active)
13,O=[N+]([O-])c1ccc2ccc3cccc4ccc1c2c34,inactive
14,O=[N+]([O-])c1cc(C(F)(F)F)c(Cl)c([N+](=O)[O-])c1Cl,54.5 µM (active)
15,CC(C)[C@H](C(=O)OC(C#N)c1cccc(Oc2ccccc2)c1)c1ccc(OC(F)F)cc1 (stereo not given in full),inactive
16,Cc1cc(C)cc(OP(=O)(Oc2cc(C)cc(C)c2)Oc2cc(C)cc(C)c2)c1,inactive
17,CC(C)CC(C)N (stereo not given),inactive
18,Nc1ccccc1C(=O)OC/C=C/c1ccccc1,inactive
19,CC(C)[C@H](C(=O)O[C@H](C#N)c1cccc(Oc2ccccc2)c1)c1ccc(Cl)cc1,inactive

row,SMILES,Potency
1,Clc1ccc(C(c2ccccc2Cl)C(Cl)(Cl)Cl)cc1 (stereo not given),inactive
2,CN(C)C(=S)[S-].CN(C)C(=S)[S-].[Cu+2],8.36 µM (active)
3,CN(C)S(=O)(=O)N(SC(F)(Cl)Cl)c1ccccc1,61.1 µM (active)
4,O=C1c2ccccc2C(=O)C1C(=O)C(c1ccccc1)c1ccc(Cl)cc1 (stereo not given),inactive
5,C[C@]12Cc3nonc3C[C@@H]1CC[C@@H]1[C@@H]2CC[C@@]2(C)[C@H]1CC[C@]2(C)O,inactive
6,CC1CCC(C(C)C)C(OC(=O)c2ccccc2N)C1 (stereo not given),inactive
7,C=CC(=O)OCCCCOC(=O)C=C,inactive
8,CCC(C)(C)C(=O)OC1=C(c2ccc(Cl)cc2Cl)C(=O)OC12CCCCC2,inactive
9,N#CSCSC#N,inactive
10,ClC1=C(Cl)[C@]2(Cl)[C@H]3[C@H]([C@H]4C=C[C@H]3C4)[C@@]1(Cl)C2(Cl)Cl,inactive
11,CC1(C)CC/C(=C/c2ccc(Cl)cc2)C1(O)Cn1cncn1 (stereo not given),inactive
12,O=C(CBr)c1ccc(O)cc1,inactive
13,CC(C)OC(=O)C(O)(c1ccc(Cl)cc1)c1ccc(Cl)cc1,inactive
14,FC(Cl)(Cl)Cl,inactive
15,C[C@@H]1O[C@@H](O[C@H]2C[C@@H](O)[C@]3(CO)[C@H]4[C@H](O)C[C@]5(C)[C@@H](C6=CC(=O)OC6)CC[C@]5(O)[C@@H]4CC[C@]3(O)C2)[C@H](O)[C@H](O)[C@H]1O,inactive
16,O=C1NCN(c2ccccc2)C12CCN(CC1COc3ccccc3O1)CC2 (stereo not given),inactive
17,Cc1cc(N=Nc2ccccc2C)ccc1N,5.45 µM (active) and 2.73 µM (active)
18,Oc1c(Cl)c(Cl)cc(Cl)c1Cl,inactive
19,CCCCCCCCCCCCBr,inactive

# Molecular target: Peroxisome proliferator-activated receptor gamma (Homo sapiens) (UniProt P37231)
# Sequence (P37231 whole entry, looked up): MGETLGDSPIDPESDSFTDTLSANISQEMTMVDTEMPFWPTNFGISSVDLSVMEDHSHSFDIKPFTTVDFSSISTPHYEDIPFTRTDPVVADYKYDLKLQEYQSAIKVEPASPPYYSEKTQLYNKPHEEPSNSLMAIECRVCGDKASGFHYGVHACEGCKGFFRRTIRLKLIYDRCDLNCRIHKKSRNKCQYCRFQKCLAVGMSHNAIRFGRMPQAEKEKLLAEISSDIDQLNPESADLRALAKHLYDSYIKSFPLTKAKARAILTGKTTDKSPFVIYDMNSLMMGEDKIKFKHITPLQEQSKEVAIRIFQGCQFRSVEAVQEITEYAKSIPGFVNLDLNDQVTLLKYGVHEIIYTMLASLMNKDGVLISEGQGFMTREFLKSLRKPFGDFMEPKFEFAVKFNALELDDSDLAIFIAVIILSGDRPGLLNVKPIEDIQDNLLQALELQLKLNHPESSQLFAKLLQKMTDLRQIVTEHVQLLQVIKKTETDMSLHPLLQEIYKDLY
# Test: qHTS assay to identify small molecule agonists of the peroxisome proliferator-activated receptor gamma (PPARg) signaling pathway (AID 743094; active = well fitted activation curve with a large enough effect in the signal ratio in the repeat runs, not every such curve was filed as active; the % refers to the signal ratio)
# Conditions: HEK293H PPARg-UAS-bla, beta-lactamase FRET ratio, 17 h; series mostly up to 57 µM
# Summary of the method: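 Fluorescence-based beta-lactamase readout in HEK293H PPARg UAS-bla cells after 17 h compound exposure (37C) and 1 h B/G FRET substrate incubation at room temperature.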
row,SMILES,Potency
1,C[C@]12CC[C@@H]3c4ccc(OC(=O)N(CCCl)CCCl)cc4CC[C@H]3[C@@H]1CC[C@@H]2O,inactive
2,Cc1cc(SCc2sc(-c3ccc(C(F)(F)F)c(F)c3)nc2C)ccc1OCC(=O)O,2.45 µM (active)
3,CCOC(=O)CC(=O)CCl,21.9 µM (active)
4,CC(C)CC(C)N (stereo not given),inactive
5,Nc1ccccc1C(=O)OC/C=C/c1ccccc1,inactive
6,Clc1ccc(C(c2ccccc2Cl)C(Cl)(Cl)Cl)cc1 (stereo not given),inactive
7,CC1CCC(C(C)C)C(OC(=O)c2ccccc2N)C1 (stereo not given),inactive
8,C=CC(=O)OCCCCOC(=O)C=C,9.77 µM (active)
9,CCC(C)(C)C(=O)OC1=C(c2ccc(Cl)cc2Cl)C(=O)OC12CCCCC2,1.74 µM (active)
10,ClC1=C(Cl)[C@]2(Cl)[C@H]3[C@H]([C@H]4C=C[C@H]3C4)[C@@]1(Cl)C2(Cl)Cl,inactive
11,CC(C)OC(=O)C(O)(c1ccc(Cl)cc1)c1ccc(Cl)cc1,inactive
12,O=C1NCN(c2ccccc2)C12CCN(CC1COc3ccccc3O1)CC2 (stereo not given),inactive
